# Measurements published in PubChem BioAssay (NCI).
# Compounds without any hit were thinned out: in the full panel of roughly 79,000, 15% have a hit. Values without a mark were called inactive. Active and inactive are the calls of the source. Cut-off read from the data, not from the text of the source: active = growth inhibition above about 70%; inactive = the rest.
# What was measured:
# [1] = NCI Yeast Anticancer Drug Screen. Data for the mlh1 rad18 strain (AID 175); conditions: S. cerevisiae mlh1 rad18 strain growth inhibition, hits give high values
# Method in brief: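 Growth inhibition of the yeast strain was measured after compound exposure and expressed relative to vehicle-treated controls. The strain carries defined defects in DNA damage repair.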
# [2] = NCI Yeast Anticancer Drug Screen. Data for the rad18 strain (AID 177); conditions: S. cerevisiae rad18 mutant growth inhibition, hits give high values
# Method in brief: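 Yeast carrying a defined DNA damage repair alteration were exposed to compounds. Growth inhibition was expressed relative to vehicle-treated controls.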
# [3] = NCI Yeast Anticancer Drug Screen. Data for the rad52 strain (AID 147);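 note: 0% = growth of vehicle-treated control cultures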; conditions: S. cerevisiae rad52 mutant growth inhibition, hits give high values
# Method in brief: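 Yeast strain carrying a DNA damage repair alteration was exposed to test compounds. Growth inhibition was measured relative to vehicle-treated controls.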
# [4] = NCI Yeast Anticancer Drug Screen. Data for the wt1 strain (AID 149);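 note: 0% = growth of vehicle-treated wt1 cultures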; conditions: S. cerevisiae wt1 strain (SPY 50644) growth inhibition, hits give high values
# Method in brief: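 Yeast wt1 strain exposed to compounds; growth inhibition measured relative to vehicle-treated controls.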
# [5] = NCI Yeast Anticancer Drug Screen. Data for the rad50EPP+ strain (AID 151);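 note: 0% = growth of vehicle-treated control cultures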; conditions: S. cerevisiae rad50 mutant strain, hits give high values
# Method in brief: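 Yeast strain carrying rad50 alteration (rad50EPP+) exposed to compounds; growth inhibition measured relative to vehicle-treated controls.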
# [6] = NCI Yeast Anticancer Drug Screen. Data for the rad50 strain (AID 155);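 note: 0% = growth of vehicle-only cultures of the same strain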; conditions: S. cerevisiae rad50 strain growth inhibition, hits give high values
# Method in brief: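 Yeast carrying a defined DNA repair defect were exposed to test compounds, and growth was compared with vehicle-treated controls to give percent inhibition.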
# [7] = NCI Yeast Anticancer Drug Screen. Data for the mec2-1 strain (AID 157); conditions: S. cerevisiae mec2-1 strain, hits give high values
# Method in brief: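 mec2-1 yeast strain, carrying an alteration in DNA damage repair or cell cycle control, was exposed to compounds; growth inhibition was measured relative to vehicle-treated controls.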
# [8] = NCI Yeast Anticancer Drug Screen. Data for the rad14 strain (AID 159);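 note: 0% = growth of vehicle-treated control cultures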; conditions: S. cerevisiae rad14 strain growth inhibition, hits give high values
# Method in brief: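 Yeast cells carrying a defined DNA-repair defect were exposed to compounds, and growth inhibition was calculated relative to vehicle-treated control cultures.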
# [9] = NCI Yeast Anticancer Drug Screen. Data for the sgs1 mgt1 strain (AID 161);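 note: 0% = growth of cultures given vehicle only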; conditions: S. cerevisiae sgs1 mgt1 strain, hits give high values
# Method in brief: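 This yeast growth screen uses a strain with defined DNA-repair lesions; compound-treated growth is compared with vehicle-treated growth.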
# [10] = NCI Yeast Anticancer Drug Screen. Data for the CLN2oe strain (AID 163);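 note: 0% = growth of vehicle-only control cultures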; conditions: S. cerevisiae CLN2oe strain, hits give high values
# Method in brief: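 Yeast cells carrying a defined cell-cycle control alteration were exposed to test compounds. Growth inhibition was scored against vehicle-treated control cultures.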
# [11] = NCI Yeast Anticancer Drug Screen. Data for the cln2 rad14 strain (AID 165);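 note: 0% = growth equal to vehicle treated cultures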; conditions: S. cerevisiae cln2 rad14 strain, hits give high values
# Method in brief: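 Yeast carrying cln2 and rad14 alterations (cell cycle control and DNA damage repair) were exposed to compounds. Growth inhibition was measured against vehicle-treated controls.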
# [12] = NCI Yeast Anticancer Drug Screen. Data for the bub3 strain (AID 167); conditions: S. cerevisiae bub3 mutant strain, hits give high values
# Method in brief: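 Compounds were applied to a genetically altered yeast strain carrying a cell-cycle control defect. Growth inhibition was scored against vehicle-treated controls.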
# [13] = NCI Yeast Anticancer Drug Screen. Data for the wt2 strain (AID 169);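 note: 0% = growth of vehicle-treated yeast cultures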; conditions: S. cerevisiae wt2 strain growth inhibition, hits give high values
# Method in brief: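 Yeast cells were exposed to test compounds, and growth inhibition was measured relative to vehicle-treated controls.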
# [14] = NCI Yeast Anticancer Drug Screen. Data for the sgs1 strain (AID 173);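 note: 0% = growth of vehicle-only control cultures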; conditions: S. cerevisiae sgs1 mutant, hits give high values
# Method in brief: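 Yeast mutant strains carrying defined defects in DNA damage repair or cell cycle control were exposed to test compounds. Growth inhibition was scored against vehicle-treated controls.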
# [15] = NCI Yeast Anticancer Drug Screen. Data for the mlh1 strain (AID 171);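 note: 0% = growth of vehicle-treated control cultures of the same strain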; conditions: S. cerevisiae mlh1 strain growth inhibition, hits give high values
# Method in brief: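 Yeast carrying a defined genetic alteration in DNA damage repair or cell cycle control were exposed to test compounds. Growth inhibition was measured relative to vehicle-treated controls.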
# [16] = at 5.0 µM (retest, dose inferred, filed as 0.5)
# [17] = at 50.0 µM (retest, dose inferred, filed as 5.0)
compound,measurement,setting,value
CCN1/C(=C/c2ccc3ccccc3[n+]2CC)C=Cc2ccccc21,growth inhibition,[1]; [16],100% (active)
same,growth inhibition,[1]; [17],99% (active)
same,growth inhibition,[1]; at 50.0 µM,90.2% (active)
same,growth inhibition,[2]; at 1.2 µM,-5%
same,growth inhibition,[2]; at 3.7 µM,-4%
same,growth inhibition,[2]; at 11.0 µM,90% (active)
same,growth inhibition,[2]; at 33.0 µM,96% (active)
same,growth inhibition,[2]; at 100.0 µM,97% (active)
CNc1nc(C)nc2c1cnn2-c1ccc([N+](=O)[O-])cc1,growth inhibition,[3]; at 1.2 µM,-1%
same,growth inhibition,[3]; at 3.7 µM,-6%
same,growth inhibition,[3]; at 11.0 µM,10%
same,growth inhibition,[3]; at 33.0 µM,26%
same,growth inhibition,[3]; at 100.0 µM,41%
same,growth inhibition,[4]; at 1.2 µM,3%
same,growth inhibition,[4]; at 3.7 µM,1%
same,growth inhibition,[4]; at 11.0 µM,13%
same,growth inhibition,[4]; at 33.0 µM,12%
same,growth inhibition,[4]; at 100.0 µM,15%
same,growth inhibition,[5]; at 1.2 µM,11%
same,growth inhibition,[5]; at 3.7 µM,17%
same,growth inhibition,[5]; at 11.0 µM,42%
same,growth inhibition,[5]; at 33.0 µM,63%
same,growth inhibition,[5]; at 100.0 µM,69%
same,growth inhibition,[6]; at 1.2 µM,-2%
same,growth inhibition,[6]; at 3.7 µM,-5%
same,growth inhibition,[6]; [16],1%
same,growth inhibition,[6]; at 11.0 µM,16%
same,growth inhibition,[6]; at 33.0 µM,68%
same,growth inhibition,[6]; [17],76% (active)
same,growth inhibition,[6]; at 50.0 µM,79.2% (active)
same,growth inhibition,[6]; at 100.0 µM,88% (active)
same,growth inhibition,[7]; at 1.2 µM,0%
same,growth inhibition,[7]; at 3.7 µM,0%
same,growth inhibition,[7]; [16],-2%
same,growth inhibition,[7]; at 11.0 µM,2%
same,growth inhibition,[7]; at 33.0 µM,-1%
same,growth inhibition,[7]; [17],31%
same,growth inhibition,[7]; at 50.0 µM,-1.35%
same,growth inhibition,[7]; at 100.0 µM,-2%
same,growth inhibition,[8]; at 1.2 µM,11%
same,growth inhibition,[8]; at 3.7 µM,2%
same,growth inhibition,[8]; at 11.0 µM,22%
same,growth inhibition,[8]; at 33.0 µM,24%
same,growth inhibition,[8]; at 100.0 µM,25%
same,growth inhibition,[9]; [16],2%
same,growth inhibition,[9]; [17],83% (active)
same,growth inhibition,[9]; at 50.0 µM,69.7%
same,growth inhibition,[10]; at 1.2 µM,-6%
same,growth inhibition,[10]; at 3.7 µM,-5%
same,growth inhibition,[10]; at 11.0 µM,-5%
same,growth inhibition,[10]; at 33.0 µM,-6%
same,growth inhibition,[10]; at 100.0 µM,-8%
same,growth inhibition,[11]; [16],-4%
same,growth inhibition,[11]; [17],30%
same,growth inhibition,[11]; at 50.0 µM,2%
same,growth inhibition,[12]; at 1.2 µM,-5%
same,growth inhibition,[12]; at 3.7 µM,-2%
same,growth inhibition,[12]; [16],-2%
same,growth inhibition,[12]; at 11.0 µM,-12%
same,growth inhibition,[12]; at 33.0 µM,-12%
same,growth inhibition,[12]; [17],2%
same,growth inhibition,[12]; at 50.0 µM,-13.3%
same,growth inhibition,[12]; at 100.0 µM,-14%
same,growth inhibition,[13]; at 1.2 µM,-4%
same,growth inhibition,[13]; at 3.7 µM,9%
same,growth inhibition,[13]; at 11.0 µM,13%
same,growth inhibition,[13]; at 33.0 µM,24%
same,growth inhibition,[13]; at 100.0 µM,16%
same,growth inhibition,[14]; at 1.2 µM,5%
same,growth inhibition,[14]; at 3.7 µM,4%
same,growth inhibition,[14]; at 11.0 µM,44%
same,growth inhibition,[14]; at 33.0 µM,69%
same,growth inhibition,[14]; at 100.0 µM,80% (active)
same,growth inhibition,[1]; [16],-8%
same,growth inhibition,[1]; [17],91% (active)
same,growth inhibition,[1]; at 50.0 µM,57.5%
same,growth inhibition,[2]; at 1.2 µM,-1%
same,growth inhibition,[2]; at 3.7 µM,16%
same,growth inhibition,[2]; at 11.0 µM,49%
same,growth inhibition,[2]; at 33.0 µM,89% (active)
same,growth inhibition,[2]; at 100.0 µM,92% (active)
BrCc1ccccc1C(c1ccccc1)c1ccccc1,growth inhibition,[3]; at 1.2 µM,9%
same,growth inhibition,[3]; at 3.7 µM,79% (active)
same,growth inhibition,[3]; at 11.0 µM,96% (active)
same,growth inhibition,[3]; at 33.0 µM,96% (active)
same,growth inhibition,[3]; at 100.0 µM,94% (active)
same,growth inhibition,[4]; at 1.2 µM,-2%
same,growth inhibition,[4]; at 3.7 µM,34%
same,growth inhibition,[4]; at 11.0 µM,96% (active)
same,growth inhibition,[4]; at 33.0 µM,97% (active)
same,growth inhibition,[4]; at 100.0 µM,95% (active)
same,growth inhibition,[5]; at 1.2 µM,1%
same,growth inhibition,[5]; at 3.7 µM,6%
same,growth inhibition,[5]; at 11.0 µM,8%
same,growth inhibition,[5]; at 33.0 µM,9%
same,growth inhibition,[5]; at 100.0 µM,15%
same,growth inhibition,[6]; at 1.2 µM,8%
same,growth inhibition,[6]; at 3.7 µM,85% (active)
same,growth inhibition,[6]; [16],12%
same,growth inhibition,[6]; at 11.0 µM,97% (active)
same,growth inhibition,[6]; at 33.0 µM,96% (active)
same,growth inhibition,[6]; [17],96% (active)
same,growth inhibition,[6]; at 50.0 µM,98.1% (active)
same,growth inhibition,[6]; at 100.0 µM,93% (active)
same,growth inhibition,[7]; at 1.2 µM,4%
same,growth inhibition,[7]; at 3.7 µM,42%
same,growth inhibition,[7]; [16],21%
same,growth inhibition,[7]; at 11.0 µM,95% (active)
same,growth inhibition,[7]; at 33.0 µM,96% (active)
same,growth inhibition,[7]; [17],98% (active)
same,growth inhibition,[7]; at 50.0 µM,98.2% (active)
same,growth inhibition,[7]; at 100.0 µM,96% (active)
same,growth inhibition,[8]; at 1.2 µM,3%
same,growth inhibition,[8]; at 3.7 µM,64%
same,growth inhibition,[8]; at 11.0 µM,96% (active)
same,growth inhibition,[8]; at 33.0 µM,97% (active)
same,growth inhibition,[8]; at 100.0 µM,95% (active)
same,growth inhibition,[9]; [16],58%
same,growth inhibition,[9]; [17],98% (active)
same,growth inhibition,[9]; at 50.0 µM,97.9% (active)
same,growth inhibition,[10]; at 1.2 µM,8%
same,growth inhibition,[10]; at 3.7 µM,64%
same,growth inhibition,[10]; at 11.0 µM,97% (active)
same,growth inhibition,[10]; at 33.0 µM,97% (active)
same,growth inhibition,[10]; at 100.0 µM,96% (active)
same,growth inhibition,[12]; at 1.2 µM,4%
same,growth inhibition,[12]; at 3.7 µM,56%
same,growth inhibition,[12]; [16],24%
same,growth inhibition,[12]; at 11.0 µM,96% (active)
same,growth inhibition,[12]; at 33.0 µM,97% (active)
same,growth inhibition,[12]; [17],97% (active)
same,growth inhibition,[12]; at 50.0 µM,97.3% (active)
same,growth inhibition,[12]; at 100.0 µM,94% (active)
same,growth inhibition,[13]; at 1.2 µM,-1%
same,growth inhibition,[13]; at 3.7 µM,62%
same,growth inhibition,[13]; at 11.0 µM,97% (active)
same,growth inhibition,[13]; at 33.0 µM,96% (active)
same,growth inhibition,[13]; at 100.0 µM,95% (active)
same,growth inhibition,[15]; at 1.2 µM,10%
same,growth inhibition,[15]; at 3.7 µM,68%
same,growth inhibition,[15]; at 11.0 µM,97% (active)
same,growth inhibition,[15]; at 33.0 µM,97% (active)
same,growth inhibition,[15]; at 100.0 µM,96% (active)
same,growth inhibition,[14]; at 1.2 µM,9%
same,growth inhibition,[14]; at 3.7 µM,84% (active)
same,growth inhibition,[14]; at 11.0 µM,97% (active)
same,growth inhibition,[14]; at 33.0 µM,97% (active)
same,growth inhibition,[14]; at 100.0 µM,96% (active)
same,growth inhibition,[1]; [16],82% (active)
same,growth inhibition,[1]; [17],97% (active)
same,growth inhibition,[1]; at 50.0 µM,98.3% (active)
same,growth inhibition,[2]; at 1.2 µM,25%
same,growth inhibition,[2]; at 3.7 µM,89% (active)
same,growth inhibition,[2]; at 11.0 µM,96% (active)
same,growth inhibition,[2]; at 33.0 µM,97% (active)
same,growth inhibition,[2]; at 100.0 µM,96% (active)
